{
  "source": "PubChem BioAssay",
  "note": "Active and inactive are the calls of the source. Cut-off read from the data, not from the text of the source: active = inhibition above about 28%; inactive = the rest.",
  "data": [
    {"assay": "StAR promoter reporter inhibitors, counter-screen for LRH-1 inverse agonist project, cell-based, luminescence, high throughput (AID 651611)", "settings": "StAR promoter luciferase reporter counterscreen, at 3.6 µM, stronger effect = higher value", "values": [
      {"smiles": "Clc1ccccc1-c1nc(N/N=C/c2cccnc2)c2ccccc2n1", "inhibition": "6.03% (inactive)"},
      {"smiles": "Cc1ccccc1Oc1nc2c(C)cccn2c(=O)c1/C=C(\\C#N)C(=O)NC1CCS(=O)(=O)C1", "note": "(stereo not given)", "inhibition": "8.01% (inactive)"},
      {"smiles": "O=C(NCc1cccnc1)c1cccn2c(=O)c3sccc3nc12", "inhibition": "17.9% (inactive)"},
      {"smiles": "O=C(Cn1cnc2c(nnn2-c2ccccc2)c1=O)NCCc1ccccc1", "inhibition": "13.4% (inactive)"},
      {"smiles": "COc1cccc(-c2cc(C(=O)Nc3ccncc3)c3ccccc3n2)c1", "inhibition": "9.54% (inactive)"},
      {"smiles": "COc1ccc(-c2c(C)cc3oc(=O)cc(-c4ccccc4)c3c2C)cc1", "inhibition": "10.6% (inactive)"},
      {"smiles": "O=C(CCl)Nc1ccccc1C(=O)c1ccccc1", "inhibition": "1.14% (inactive)"},
      {"smiles": "Cc1cc(C)c(SCCc2ccncc2)c(C)c1", "inhibition": "5.23% (inactive)"},
      {"smiles": "COc1ccc(N2CCN(C(=O)CN3C(=O)NC4(CCCCCC4)C3=O)CC2)cc1", "inhibition": "7.32% (inactive)"},
      {"smiles": "CC1CCCC(C)N1C(=O)COC(=O)Cc1ccc(Cl)cc1", "note": "(stereo not given)", "inhibition": "-5.45% (inactive)"},
      {"smiles": "CC(=O)Nc1ccc2nc(NC(=O)c3ccc([N+](=O)[O-])o3)sc2c1", "inhibition": "1.53% (inactive)"},
      {"smiles": "CCCc1cc(=O)oc2cc(OCC(=O)NCc3ccccn3)ccc12", "inhibition": "10.6% (inactive)"},
      {"smiles": "Cn1c(=O)n(C)c2cc(NC(=O)CSc3nnc(-c4ccccc4O)n3-c3ccccc3)ccc21", "inhibition": "30.1% (active)"},
      {"smiles": "O=C(CN1C(=O)NC2(CCCC2)C1=O)NCCc1ccc(F)cc1", "inhibition": "15.3% (inactive)"},
      {"smiles": "O=C1/C(=C\\c2ccc(Cl)c(Cl)c2)CN(C(=O)CCN2CCOCC2)C/C1=C/c1ccc(Cl)c(Cl)c1", "inhibition": "67.9% (active)"}
    ]}
  ]
}
